Reference: PubChem BioAssay AID652017 (The Scripps Research Institute Molecular Screening Center, 2013)
Screen size: about 370,000 compounds; about 3,800 (1%) were called active. No stated cut-off is given here; in the data, active means activation above about 7.8%; inactive means the rest. What follows is part of a selection rich in actives, with near analogues and random picks from the rest.

Assay: SMARCA2 (BRM) function activators, primary screen, cell-based, luminescence, high throughput (AID 652017);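 further: 0% = vehicle wells and 100% = reference activator wells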
Conditions: MG213 cells, MMTV-luciferase reporter, dexamethasone, overnight; at 9.1 µM; hits give high values

activation, inactive:
CCOC(=O)c1sc(/N=C/Nc2nc(C)c(C(=O)OCC)s2)nc1C -0.22%, COc1ccc2oc(N)c(C=O)c(=O)c2c1 0.14%, Cn1c(=O)n(C)c2cc(S(=O)(=O)Nc3ccc(F)cc3)ccc21 -2.88%, O=C(NCc1cccs1)C1CCN(S(=O)(=O)c2ccccc2[N+](=O)[O-])CC1 -3.33%, Cc1cc(NC(=O)CSCc2nc(-c3cccc(Cl)c3)oc2C)no1 -4.35%, O=C(Cn1c(=O)sc2ccccc21)Nc1ccc2c(c1)OCCO2 -0.22%, COc1ccc(-c2cc(C3CCN(c4ncccc4[N+](=O)[O-])CC3)[nH]n2)cc1 -2.21%, CN1C[C@]2(C=C3CCCCC3n3c(=O)n(-c4ccccc4)c(=O)n32)N=C1NC(=O)c1ccccc1 (stereo not given in full) -3.36%, C=CS(=O)(=O)N(Cc1nnn(Cc2ccccc2)c1Br)[C@H](C(=O)OC)C(C)C 3.93%, CCOc1ccc(C(=O)Nc2nccs2)cc1[N+](=O)[O-] 5.63%, O=C(O)Cn1c(Cc2ccccc2)nc2ccccc21 -0.68%, C[C@H]1CN([C@@H](C)CO)C(=O)Cc2cc(NS(C)(=O)=O)ccc2O[C@@H]1CN(C)CC1CC1 0.45%, COC(=O)/C=C/C(=O)NCc1ccco1 1.96%, CCCC[C@H](C(=O)N(CC)c1ccccc1)[C@@H](O)c1ccc2ccccc2c1 -2.79%, O=C(c1ccccc1)c1ccc(-c2ccccc2C(=O)NC2CCCCN(Cc3ccc(Cl)cc3)C2=O)cc1 (stereo not given) -0.95%, Cc1ccc(-c2c[n+](=O)c3c(n2[O-])CCC3)cc1 -3.37%, COc1ccc(Cl)cc1NC(=O)CN(C)CC(=O)Nc1ccc2c(c1)OCO2 -3.2%, CCCCOc1ccc(Cl)cc1CSc1nncn1N 1.44%, CCC(c1ccc(NC(=O)OC(C)(C)C)cc1)c1cc(OC)cc(OC)c1 (stereo not given) -2.7%, CC1CCN(c2ccc(-c3ccc(NC(=O)c4ccco4)cc3)nn2)CC1 3.83%, Cn1nccc1/C=N\NC(=O)c1ccc(Cl)cc1 -0.88%, FC(F)(F)c1cccc(-c2cc3ccccc3nc2N2CCCC2)c1 0.37%, CCOC(=O)[C@]12CCCCC/C=C\1N(Cc1ccc(OC)cc1)C(=O)[C@H]2CC(=O)N1CCOCC1 -3.81%, COC(=O)c1ccc(CSc2nnc(N)s2)o1 -1.46%, CC(C)N1CCCCC(NC(=O)C(C)(C)C)C1=O (stereo not given) 0.13%, COc1cccc(-c2cnc(OC(C)(C)C)nc2OC(C)(C)C)c1 -2.58%, COc1ccc(N(CC(=O)NC(C)(C)C)C(=O)c2ccco2)cc1 -1.03%, CCN(CC)CCOC(=O)c1ccc(NC(=O)CNC(=O)c2ccccc2)cc1 -3.5%, COC(=O)[C@@]12CCCCC3=C1N(CCC3)C(=O)[C@H]2CC(=O)NCc1cccc2ccccc12 -2.69%, COc1ccc(-c2cc(C(=O)NC(Cc3c[nH]c4ccccc34)C(=O)O)c(C)o2)cc1OC (stereo not given) 3.58%, COc1ccc(-n2c(COc3ccccc3)nnc2SCC(=O)Nc2ccc3c(c2)OCO3)cc1 -4.96%, COc1ccc(OC)c(NC(=O)c2cccc(S(=O)(=O)N3CCN(C(C)=O)CC3)c2)c1 -1.12%, COC(=O)C[C@@H]1CC[C@@H]2[C@H](COc3ccc(NC(=O)c4cccc(F)c4)cc3C(=O)N2C)O1 -3.28%, CCOC(=O)N1CCN(C(=O)C[C@H]2C[C@@]3(C(=O)OC)C(=C[C@H](C(C)(C)C)O[C@@H]3C)N(Cc3ccc(Cl)cc3Cl)C2=O)CC1 -4.25%, CN(C)C(=O)c1cccc(-c2cnc3c(NC=O)cc(-c4ccc(C(=O)N5CCOCC5)cc4)cn23)c1 3.31%, O=C1NC[C@@H](CCCCN2CCN(CCc3ccc(O)cc3)C(=O)C2=O)N(CC2CCCCC2)C1=O 0.65%, O=C(CCCCO)c1ccc(O)c(Cl)c1 -1.51%, CC(C)COc1ccc(C(=O)NNC(=O)CCC(=O)c2cccs2)cc1 0.68%, CCC(C)(C)c1ccc(Oc2ccc(NC(=O)COC(=O)C3=COCCO3)cc2)cc1 -10.1%, Cc1ccc(NC(=O)Cc2cccc(F)c2)c(S(=O)(=O)N2CCOCC2)c1 -4.77%, CC1CCC(NS(=O)(=O)c2ccc3c(c2)CC(=O)N3)CC1 (stereo not given) -2.52%, Cc1nn(Cc2ccc(Cl)c(Cl)c2)c(C)c1NC(=O)c1cc(C2CC2)on1 -4.98%, CS(=O)(=O)N1CCN(C(=O)CSc2ccccc2)CC1 -2.96%, O=C(OC12CC3CC(CC(C3)C1)C2)c1ccc(NCc2cc(O)ccc2O)cc1 -10.6%, COC(=O)[C@H](CCSC)NC(=O)Nc1ccc(OC)cc1 0.38%, Cc1cc(Br)ccc1NC(=O)CCCOc1cc(=O)n(C)c2ccccc12 -2.55%, CN(C)/C=C/C(=O)c1cnc2sccn2c1=O -3.44%, CSCCC(C(=O)NC(C)(C)C)n1c(-c2ccccc2)nc2ccccc21 (stereo not given) -3.19%

activation, active:
Cn1c(-c2ccc(F)cc2)cc2onc(-c3ccccc3Cl)c2c1=O 9.9%, O=C(Nc1cccc([N+](=O)[O-])c1)N1CCc2ccccc2C1 12.9%, CC(=O)c1sc(N/N=C\c2ccc(C)cc2)nc1C 13.4%, Cc1ccc(F)c(NC(=O)CCc2ccccc2)c1 11.3%, CCCCCCOC(=O)NCC(O)c1ccccc1 (stereo not given) 11.2%, Cc1c(C(=O)NCCCc2ccccc2)cccc1[N+](=O)[O-] 8.08%, O=[N+]([O-])c1ccc2c(c1)Nc1nc3ccccc3nc1N2 15.2%, Cn1c2ccc(F)cc2c2nnc(NN)nc21 11.8%, CCc1c(C)c2ccc(OC3CCCCC3=O)cc2oc1=O (stereo not given) 13.8%, O=S(=O)(Cc1ccccc1)c1nc2ccccc2n1Cc1ccccn1 7.86%, CCCN1C(=O)C(Cc2nc3ccccc3c(=O)n2-c2ccccc2)c2cc(C)ccc21 (stereo not given) 8.92%, CCCn1c(=O)c2ccccc2n2c(SCC(=O)/C(C#N)=C(\C)N)nnc12 9.35%
